# From PubChem BioAssay
# HCV inhibitor = qHTS Assay for Inhibitors of Hepatitis C Virus (HCV). 340,000 tested, 3.4% active. Potency, µM (doses to about 41.8 µM), inactives show at the top dose activity change, negative = inhibition, actives largely listed as inhibitors. Huh7.5.1 HCVcc-Cre infection, luciferase reporter, 44 h; also: potency is read from the fitted curve at half-maximal effect; % is scaled to controls: 0 for no effect and ±100 for the full control effect
#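 Infectious HCV cell culture screen: compound-treated cells (1,000/well, pre-plated 4 h) are infected with HCVcc-Cre at roughly 0.5 moi and grown 44 h. Infection is quantified by luciferase signal after 15 min substrate incubation at room temperature.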
# HCMV inh = qHTS Assay for inhibitors of the human cytomegalovirus (HCMV). HFF cells, HCMV-luciferase reporter, 72 h; hits give low values. activity change, negative = inhibition, % at 57.5 µM. 410,000 tested, 4.5% active; in the data active = activity change below about -60%; inconclusive = no clear call, values can overlap the other calls; inactive = above about -39%; also: % is scaled to controls: 0 for no effect and ±100 for the full control effect
#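 HFF cells seeded 16 h at 37C, treated with compounds, infected with luciferase-reporter HCMV at MOI 1 PFU/cell; luciferase read at 72 h post infection, normalized to buffer-only and Salinomycin controls.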
# SARS PLP yeast = qHTS of Yeast-based Assay for SARS-CoV PLP | S. cerevisiae expressing SARS-CoV PLpro, growth rescue | Potency, µM (titrated, usually from 32.9 µM), inactives show at the highest dose activity, positive = growth rescue, usual class: activators | 330,000 tested, 0.19% active | AID 485353, 2010; calls by dose curve; also: potency is read from the fitted curve at half-maximal effect; 0% is about no effect; nearly all actives have a fitted effect of over 55% in size
# Pf growth 48h = Primary qHTS for delayed death inhibitors of the malarial parasite plastid, 48 hour incubation | P. falciparum luciferase growth in erythrocytes, 48 h | Potency, µM (top dose mostly 28.7 µM), for the others: at the top dose activity change, negative = inhibition, actives largely listed as inhibitors | 310,000 tested, 5.9% active; also: potency is read from the fitted curve at half-maximal effect; % is scaled to controls: 0 for no effect and ±100 for the full control effect
#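 Luciferase-expressing parasites in RBCs, 2% Hct / 0.1% parasitemia final; RPMI 1640 + 0.5% Albumax; 37 C, 5% CO2, one generation; luminescence read-out, lower signal = inhibition.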
# Sm TGR block = qHTS Assay for the Inhibitors of Schistosoma Mansoni Peroxiredoxins; 360,000 tested, 3% active; Schistosoma mansoni thioredoxin glutathione reductase (TGR), Q962Y6; Potency, µM (top dose mostly 114 µM), without a hit: at the highest dose activity change, negative = inhibition, usual class: inhibitors; purified TGR, DTNB reduction, TNB absorbance 405 nm; AID 485364, 2010; also: potency is read from the fitted curve at half-maximal effect; % is scaled to controls: 0 for no effect and ±100 for the full control effect; nearly all actives have a fitted effect of over 60% in size
#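 Kinetic colorimetric format: TGR-catalysed, NADPH-driven DTNB reduction monitored via TNB absorbance. Enzyme dispensed at 20 nM; compound exposure 15 min at room temperature before reaction start.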
# Pf growth 96h = Primary qHTS for delayed death inhibitors of the malarial parasite plastid, 96 hour incubation; P. falciparum luciferase reporter growth, 96 h; Potency, µM (titrated, usually from 28.7 µM), for the others: at the highest dose activity change, negative = inhibition, hits mostly inhibitors; 320,000 tested, 6.9% active; also: potency is read from the fitted curve at half-maximal effect; % is scaled to controls: 0 for no effect and ±100 for the full control effect
#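 Two-generation exposure (96 h) targets delayed-death phenotype. Reporter parasites carrying integrated firefly luciferase, in red cells at 2% hematocrit and 0.05% parasitemia final, kept at 37 C, 5% CO2; luminescence loss indicates inhibition.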
# An asterisk follows results filed as active; ? = inconclusive; . = not tested or not shown; ! = a repeat was not active; [ ] = remark or other dose. The list is not random: actives were taken first. Their share in the collection is about 15%. Unless noted, calls follow the shape of the dose curve; as a rule, active = well fitted curve in the direction sought with a large enough effect; inconclusive = small, poorly fitted or top-dose-only effect, or another doubt; inactive = no such curve, though single readings can be large; an effect the other way counts as inactive or inconclusive.
SMILES,HCV inhibitor,HCMV inh,SARS PLP yeast,Pf growth 48h,Sm TGR block,Pf growth 96h
Cc1ccccc1CN(C)C1CCN(C)CC1,-13.2%,46.0,1.4%,5.3%,2.7%,?
O=C(NCC1CCCO1)c1ccc(C(=O)NCC2CCCO2)cc1 (stereo not drawn),17.2%,-8.4,0.3%,42.6%,-2.0%,0.465µM*
Cc1oc(-c2ccccc2F)nc1CS(=O)CC(=O)NCc1ccc(Cl)cc1 (stereo not drawn),-4.1%,-22.7,-1.7%,15.4%,-29.5%,17.9%
O=C(O)C(C=C(Cl)Cl)N1CCOCC1 (stereo not drawn),10.0%,-23.2,.,.,.,.
COc1ccc2c(C(=O)c3ccc(Cl)cc3)n(CCCC(N)=O)[n+]([O-])c2c1,10.4%,0.0,2.6%,9.28µM*,-15.5%,?
COc1ccc(/C=N/NC(=O)c2ccc(N3CCCC3=O)cc2)cc1,-16.9%,-21.6,0.1%,-3.9%,-6.7%,20.5%
COc1ccc(-n2c(C)cc(C(=O)COC(=O)Cn3cnc4ccccc43)c2C)cc1,-1.2%,?,-10.8%,13.1µM*,3.3%,48.0%
O=C(NCC1CCCO1)C(=O)N/N=C/c1ccc(O)c(Cl)c1 (stereo not drawn),18.9%,?,-0.8%,-2.1%,-23.0%,4.15µM*
COC(=O)c1cccc(NC(=O)c2cc3sccc3n2C)c1,14.1µM*,177.0,-4.2%,150.3%,5.7%,3.2%
CC(C)C[C@H](NC(=O)c1[nH]cnc1C(=O)N[C@H](C)c1ccccc1)C(=O)OCc1ccccc1,-11.1%,-7.7,-0.4%,?,-1.9%,?
CC(C)[C@H](NC(=O)c1cccc(S(=O)(=O)N2CCOCC2)c1)C(=O)Nc1nccs1,4.3%,-21.2,-0.2%,-22.0%,-9.6%,36.5%
CNC(=O)[C@H](C)[C@@H]1C[C@@]1(C)[C@@H](NC(=O)OCc1ccccc1)c1ccccc1,-3.2%[8.37 µM],2.6,-8.5%,13.1µM*,-1.9%,?
COC(=O)c1cc2oc3ccccc3c2n1CC(=O)Nc1ccc(F)c(Cl)c1,.,-16.1,.,.,-1.1%,.
S=C1CC2CCCC(C2)N1 (stereo not drawn),28.1%,-0.2,.,.,.,.
CC1(C)CC(=O)C(C=NCCN2CCN(C(=O)NC34CC5CC(CC(C5)C3)C4)CC2)=C(O)C1,8.9%,18.4,-0.8%,?,35.5µM*,-5.3%
O=C(NCCc1ccc(Cl)cc1)c1ccc(CS(=O)Cc2ccccc2Cl)o1 (stereo not drawn),?,-65.9*!,5.0%,-1.0%,31.6µM*!,?
CCOC(=O)c1c(NC(=O)c2ccccc2Cl)sc2c1CCc1ccccc1-2,7.94µM*,?,-5.7%,?,0.6%,?
C[C@]12CCCCCC3=CC(=O)C=C[C@@]31OC(=O)CC2,.,6.0,.,.,.,.
COc1ccc2c(c1)C(=NNc1ccc(C(=O)O)cc1)c1cc(OC)ccc1-2,14.1µM*,-6.9,-0.1%,?,-9.9%,34.8%
NS(=O)(=O)c1ccc(NC(=O)CCC(=O)c2ccc(Cl)s2)cc1,8.4%,-95.0*,-2.0%,-15.2%,-4.7%,26.7%
O=C1/C(=C\c2cc([N+](=O)[O-])ccc2O)SC(=S)N1Cc1ccc(Cl)cc1,?,-76.8*,-8.0%,?,-7.0%,16.0%
CC(C)C[C@H](NC(=O)c1[nH]cnc1C(=O)N[C@@H](Cc1ccccc1)C(=O)OCc1ccccc1)C(=O)OCc1ccccc1,19.4%,59.2,0.3%,?,-8.9%,?
Cc1ccc(CN2CCN(CC(=O)NCCCN3CCN(c4ccc(F)cc4)CC3)C2=O)cc1,8.91µM*,?,3.5%,?,4.8%,?
CCOC(=O)Cc1ccc(NC(=O)N(Cc2ccc(CC)cc2)Cc2cn[nH]c2-c2ccc(OC)cc2)cc1,.,-1.6,.,.,2.0%,.
Cc1ccc(-c2c(C(=O)NNC(=S)NCC3CCCO3)csc2C)cc1 (stereo not drawn),12.1%,?,0.4%,?,.,19.5%
SMILES,HCV inhibitor,HCMV inh,SARS PLP yeast,Pf growth 48h,Sm TGR block,Pf growth 96h
Cc1[nH]nc(-c2ccc(O)cc2O)c1-c1nc2ccccc2s1,?,18.9,1.5%,28.4%,0.3%,22.8%
Cn1c(N)c(C(=O)CSc2nc3ccccc3c(=O)n2CCCN2CCOCC2)c(=O)n(C)c1=O,18.9%,-0.7,-0.4%,-6.6%,-1.9%,8.4%
CCCCC(=O)NS(=O)(=O)c1ccc(N=NN2CCOCC2)cc1,8.7%,4.8,?,13.6%,-15.3%,22.6%
CC(C)(C)c1cc(Cl)ccc1OCCn1ccnc1,-10.1%,-25.9,-9.8%,5.86µM*,6.0%,?
CN(Cc1ccccc1)C(=O)c1ccc(NC(=O)C2CCN(C(=O)OC(C)(C)C)CC2)cc1,10.4%,?,4.2%,.,.,.
Cc1c(Cl)cccc1Nc1n[nH]c(=S)s1,20.1%,-66.1*,.,.,.,.
COc1ccc(-c2csc(NC(=O)CSCc3c(C)noc3C)n2)c(OC)c1,?,-30.2,-7.8%,?,-9.8%,10.4µM*
O=C1c2ccccc2C(=O)N1CCCCSc1nc2ccccc2c(=O)n1CCCN1CCOCC1,-19.4%,-103.7*,-5.2%,?,14.3%,?
Clc1ccc2c(N/N=C/c3ccccc3Br)ccnc2c1,?,-64.1*,-87.2%,0.657µM*,-3.2%,0.522µM*
Cc1ccc2nc(N=C(N)N)nc(C)c2c1,7.08µM*,-89.0*,1.1%,?,4.7%,20.2%
O=S(=O)(c1ccccc1)N1CCN(c2nnc(-c3ccccc3)c3ccccc23)CC1,-12.6%,-39.4,0.1%,?,9.0%,4.15µM*
CCS(=O)(=O)N1CC2(C1)CN(S(=O)(=O)c1ccc(C)cc1)[C@@H](CO)c1[nH]c3cc(OC)ccc3c12,.,3.0,.,.,.,.
COc1ccc(OC)c(C2CC(=O)c3c([nH]c(C(=O)OC(C)C)c3C)C2)c1 (stereo not drawn),?,-70.5*,-0.6%,.,0.0%,?
COC(=O)CCNC(=O)CCc1ccc(S(=O)(=O)N2CCCCCC2)cc1,17.1%,31.2,1.5%,?,0.8%,?
CCN(C(=O)Cc1c(C(=O)O)n(CC)c2ccccc12)c1cccc(C(F)(F)F)c1,19.4%,15.9,-0.6%,34.4%,-6.8%,5.3%
COCCCNC(=S)NNC(=O)C1CC1c1ccc(C(C)(C)C)cc1 (stereo not drawn),-26.8%,-20.6,-1.2%,?,6.3%,35.5%[1.15 µM]
CC(C)c1ccc(CN2C(=O)C(n3cccc3)c3ccccc32)cc1 (stereo not drawn),.,-5.3,.,.,.,.
O=C(CN1CCN(c2ccccc2O)CC1)Nc1ccc([N+](=O)[O-])cc1Br,?,?,-2.2%,?,5.8%,?
O=C1C2ON(c3ccccc3)C(c3ccccc3F)C2C(=O)N1c1ccccc1 (stereo not drawn),6.0%,10.3,-5.0%,9.3%,0.0%,-0.4%
